According to article PMC7862700, “An all-to-all approach to the identification of sequence-specific readers for epigenetic DNA modifications on cytosine”:

How the values were obtained:
Test in all cases: DAPPL (digital affinity profiling via proximity ligation, sequencing); 10 mM Tris-HCl pH 7.5, 50 mM NaCl, 1 mM DTT, 4% glycerol, room temperature, 30 min; GST-TFs on glutathione beads, 16-mer random dsDNA library, 0.1% formaldehyde crosslink after washing; high values mean tight binding
Conditions in all cases: protein: recombinant; tags: N-terminal GST; dsDNA, one strand shown
ERG = target: T1, ERG (Homo sapiens, UniProt P11308 1-479)
T1 sequence: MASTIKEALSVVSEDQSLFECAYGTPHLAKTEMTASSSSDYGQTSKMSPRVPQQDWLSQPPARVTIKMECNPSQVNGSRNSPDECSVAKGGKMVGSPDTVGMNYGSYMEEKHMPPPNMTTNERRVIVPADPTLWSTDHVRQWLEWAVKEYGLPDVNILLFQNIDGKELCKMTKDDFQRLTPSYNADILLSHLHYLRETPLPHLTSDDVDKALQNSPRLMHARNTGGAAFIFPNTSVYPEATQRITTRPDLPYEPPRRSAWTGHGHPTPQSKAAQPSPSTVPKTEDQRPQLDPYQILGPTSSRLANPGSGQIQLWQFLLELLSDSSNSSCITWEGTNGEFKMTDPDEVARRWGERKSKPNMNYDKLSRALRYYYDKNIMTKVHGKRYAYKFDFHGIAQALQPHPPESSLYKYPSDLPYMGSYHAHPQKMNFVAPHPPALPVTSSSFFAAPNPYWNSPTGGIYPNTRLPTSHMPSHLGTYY
How it was run: (§1)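 Sequencing on an Illumina NextSeq500 followed washing, crosslinking with 0.1% formaldehyde, proximity ligation (BsaI/T4 ligase, 1 h, 37 °C) and PCR amplification of pools that had been incubated for 30 min at room temperature with 200 nmole of a random double-stranded 16-mer DNA library in Tris/NaCl/DTT/glycerol buffer. Each pool held DNA-barcoded human transcription factors, expressed in yeast as GST fusions and captured on glutathione beads, plus a tag-only sample. Binding signal is a hexamer's read frequency for a factor divided by its frequency in the tag-only sample.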

ELF1 = ELF1 (Homo sapiens, UniProt P32519 1-619)
How it was run: as §1

EHF = target: T2, EHF (Homo sapiens, UniProt Q9NZC4 1-300)
T2 sequence: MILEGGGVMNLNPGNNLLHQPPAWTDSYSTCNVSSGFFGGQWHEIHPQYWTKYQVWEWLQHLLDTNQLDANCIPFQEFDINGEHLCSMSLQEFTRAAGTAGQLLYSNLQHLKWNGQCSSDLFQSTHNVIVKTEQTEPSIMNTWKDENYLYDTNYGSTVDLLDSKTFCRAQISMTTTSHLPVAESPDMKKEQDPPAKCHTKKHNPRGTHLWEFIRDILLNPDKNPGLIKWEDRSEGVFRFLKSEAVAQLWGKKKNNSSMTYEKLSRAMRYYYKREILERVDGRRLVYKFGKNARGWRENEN
How it was run: as §1

ETV5 = ETV5 (Homo sapiens, UniProt P41161 1-510)
How it was run: as §1

ELK4 = target: T3, ELK4 (Homo sapiens, UniProt P28324-2 1-405)
T3 sequence: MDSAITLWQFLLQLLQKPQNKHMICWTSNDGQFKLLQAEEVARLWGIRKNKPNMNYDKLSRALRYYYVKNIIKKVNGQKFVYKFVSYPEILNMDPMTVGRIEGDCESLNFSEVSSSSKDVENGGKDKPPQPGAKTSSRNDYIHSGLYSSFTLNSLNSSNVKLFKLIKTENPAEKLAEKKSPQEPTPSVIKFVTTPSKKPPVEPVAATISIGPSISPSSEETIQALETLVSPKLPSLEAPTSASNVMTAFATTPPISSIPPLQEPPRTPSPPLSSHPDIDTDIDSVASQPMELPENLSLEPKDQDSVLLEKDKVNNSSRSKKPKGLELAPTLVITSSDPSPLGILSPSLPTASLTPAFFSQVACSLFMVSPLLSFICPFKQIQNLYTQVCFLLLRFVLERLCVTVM
How it was run: as §1

ETV2 = target: T4, ETV2 (Homo sapiens, UniProt O00321 1-342)
T4 sequence: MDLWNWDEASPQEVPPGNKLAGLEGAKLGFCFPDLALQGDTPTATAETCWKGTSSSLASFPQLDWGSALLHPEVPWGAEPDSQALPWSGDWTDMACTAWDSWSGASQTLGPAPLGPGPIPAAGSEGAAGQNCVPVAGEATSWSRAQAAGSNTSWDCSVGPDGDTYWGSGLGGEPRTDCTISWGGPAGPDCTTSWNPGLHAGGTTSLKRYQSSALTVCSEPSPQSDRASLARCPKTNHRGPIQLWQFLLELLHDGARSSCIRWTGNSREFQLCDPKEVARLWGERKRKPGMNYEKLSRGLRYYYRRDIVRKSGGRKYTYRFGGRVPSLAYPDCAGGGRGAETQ
How it was run: as §1

ELF3 = target: T5, ELF3 (Homo sapiens, UniProt P78545 1-371)
T5 sequence: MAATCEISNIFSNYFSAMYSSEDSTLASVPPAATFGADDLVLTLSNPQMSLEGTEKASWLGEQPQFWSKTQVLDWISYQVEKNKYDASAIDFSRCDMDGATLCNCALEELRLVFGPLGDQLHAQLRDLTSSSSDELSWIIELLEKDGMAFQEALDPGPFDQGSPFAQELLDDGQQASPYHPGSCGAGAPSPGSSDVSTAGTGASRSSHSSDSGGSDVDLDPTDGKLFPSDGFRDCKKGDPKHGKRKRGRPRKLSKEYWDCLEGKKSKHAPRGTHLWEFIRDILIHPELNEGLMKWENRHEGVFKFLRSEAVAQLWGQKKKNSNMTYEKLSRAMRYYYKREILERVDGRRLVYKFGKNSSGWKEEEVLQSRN
How it was run: as §1

ERF = target: T6, ERF (Homo sapiens, UniProt P50548 1-548)
T6 sequence: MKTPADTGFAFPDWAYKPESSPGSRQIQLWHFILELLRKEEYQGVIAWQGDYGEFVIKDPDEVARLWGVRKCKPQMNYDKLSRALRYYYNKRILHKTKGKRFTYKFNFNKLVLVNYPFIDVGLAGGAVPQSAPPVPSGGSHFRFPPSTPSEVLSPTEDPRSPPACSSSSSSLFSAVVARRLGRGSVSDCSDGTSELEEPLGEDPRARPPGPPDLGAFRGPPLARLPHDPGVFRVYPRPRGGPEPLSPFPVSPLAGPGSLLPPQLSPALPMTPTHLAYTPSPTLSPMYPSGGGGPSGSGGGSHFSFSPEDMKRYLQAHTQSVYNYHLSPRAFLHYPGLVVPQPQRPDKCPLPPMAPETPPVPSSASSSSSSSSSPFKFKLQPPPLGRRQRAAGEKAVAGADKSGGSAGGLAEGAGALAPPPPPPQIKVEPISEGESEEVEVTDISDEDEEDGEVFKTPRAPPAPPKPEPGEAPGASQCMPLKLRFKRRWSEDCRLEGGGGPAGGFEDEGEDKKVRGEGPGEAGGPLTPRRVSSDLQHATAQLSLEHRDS
How it was run: as §1

ETV3L = target: T7, ETV3L (Homo sapiens, UniProt Q6ZN32 1-361)
T7 sequence: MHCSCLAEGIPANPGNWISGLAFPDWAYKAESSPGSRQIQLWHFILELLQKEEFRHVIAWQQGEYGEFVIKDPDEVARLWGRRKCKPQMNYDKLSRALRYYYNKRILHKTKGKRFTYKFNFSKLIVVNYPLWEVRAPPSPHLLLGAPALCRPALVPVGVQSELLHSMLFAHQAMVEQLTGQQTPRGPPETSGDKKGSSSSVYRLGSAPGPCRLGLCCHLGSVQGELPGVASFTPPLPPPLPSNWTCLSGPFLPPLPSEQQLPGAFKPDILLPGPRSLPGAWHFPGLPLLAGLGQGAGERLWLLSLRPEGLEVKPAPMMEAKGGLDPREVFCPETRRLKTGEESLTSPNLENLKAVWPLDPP
How it was run: as §1

ETS2 = target: T8, ETS2 (Homo sapiens, UniProt P15036 1-469)
T8 sequence: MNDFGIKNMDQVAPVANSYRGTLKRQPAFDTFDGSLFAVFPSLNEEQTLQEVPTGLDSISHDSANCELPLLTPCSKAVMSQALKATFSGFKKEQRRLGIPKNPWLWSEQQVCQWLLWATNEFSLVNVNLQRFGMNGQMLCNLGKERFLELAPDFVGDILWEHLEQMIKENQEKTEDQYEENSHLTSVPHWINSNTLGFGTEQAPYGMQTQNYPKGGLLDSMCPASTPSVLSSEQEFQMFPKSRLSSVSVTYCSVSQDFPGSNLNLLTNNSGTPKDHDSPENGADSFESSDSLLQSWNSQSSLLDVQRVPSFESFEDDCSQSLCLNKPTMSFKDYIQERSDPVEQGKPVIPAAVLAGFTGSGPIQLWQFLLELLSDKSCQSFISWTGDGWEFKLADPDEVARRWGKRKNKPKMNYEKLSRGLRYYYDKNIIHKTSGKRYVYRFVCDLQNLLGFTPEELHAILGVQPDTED
How it was run: as §1

ETV7 = target: T9, ETV7 (Homo sapiens, UniProt Q9Y603 1-341)
T9 sequence: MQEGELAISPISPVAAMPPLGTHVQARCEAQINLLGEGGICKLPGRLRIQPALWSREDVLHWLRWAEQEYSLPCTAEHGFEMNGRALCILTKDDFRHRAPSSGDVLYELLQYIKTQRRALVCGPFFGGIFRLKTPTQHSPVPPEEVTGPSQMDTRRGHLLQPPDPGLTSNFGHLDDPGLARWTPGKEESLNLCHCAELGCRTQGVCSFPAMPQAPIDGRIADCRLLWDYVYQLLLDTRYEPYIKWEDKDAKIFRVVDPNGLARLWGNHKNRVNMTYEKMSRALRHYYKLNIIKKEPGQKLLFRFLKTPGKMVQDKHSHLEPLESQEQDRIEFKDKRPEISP
How it was run: as §1

ETV3 = target: T10, ETV3 (Homo sapiens, UniProt P41162-2 1-143)
T10 sequence: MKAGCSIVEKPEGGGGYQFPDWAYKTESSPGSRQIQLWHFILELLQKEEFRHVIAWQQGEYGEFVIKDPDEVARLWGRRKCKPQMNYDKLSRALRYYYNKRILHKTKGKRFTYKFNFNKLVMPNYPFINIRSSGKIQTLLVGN
How it was run: as §1

ETV6 = ETV6 (Homo sapiens, UniProt P41212 1-452)
How it was run: as §1

ETV6, sequence (P41212 whole entry): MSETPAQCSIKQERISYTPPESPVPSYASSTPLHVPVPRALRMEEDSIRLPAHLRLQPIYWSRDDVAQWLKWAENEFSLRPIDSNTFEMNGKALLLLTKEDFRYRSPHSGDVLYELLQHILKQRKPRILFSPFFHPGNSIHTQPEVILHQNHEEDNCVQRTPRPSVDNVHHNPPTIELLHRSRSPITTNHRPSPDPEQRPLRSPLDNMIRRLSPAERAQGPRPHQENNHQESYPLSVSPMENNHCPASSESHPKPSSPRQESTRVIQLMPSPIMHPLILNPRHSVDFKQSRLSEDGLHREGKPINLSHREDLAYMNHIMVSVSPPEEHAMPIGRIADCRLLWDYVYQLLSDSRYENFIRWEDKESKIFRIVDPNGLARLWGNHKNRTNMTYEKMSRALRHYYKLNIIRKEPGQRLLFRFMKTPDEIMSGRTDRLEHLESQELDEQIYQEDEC
ETV5, sequence (P41161 whole entry): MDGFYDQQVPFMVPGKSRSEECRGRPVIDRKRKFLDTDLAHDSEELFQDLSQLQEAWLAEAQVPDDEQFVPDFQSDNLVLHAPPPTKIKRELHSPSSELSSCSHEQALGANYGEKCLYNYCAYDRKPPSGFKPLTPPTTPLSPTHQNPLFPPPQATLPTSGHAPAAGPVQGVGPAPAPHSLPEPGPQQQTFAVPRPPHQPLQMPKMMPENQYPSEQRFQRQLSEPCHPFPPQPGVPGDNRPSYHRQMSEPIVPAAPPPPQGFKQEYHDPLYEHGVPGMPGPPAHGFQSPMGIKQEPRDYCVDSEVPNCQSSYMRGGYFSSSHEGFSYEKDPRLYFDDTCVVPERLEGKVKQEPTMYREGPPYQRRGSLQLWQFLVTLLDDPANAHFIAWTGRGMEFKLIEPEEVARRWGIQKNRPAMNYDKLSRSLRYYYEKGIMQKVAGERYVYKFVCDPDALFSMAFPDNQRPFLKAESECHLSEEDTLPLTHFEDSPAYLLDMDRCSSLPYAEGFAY
ELF1, sequence (P32519 whole entry): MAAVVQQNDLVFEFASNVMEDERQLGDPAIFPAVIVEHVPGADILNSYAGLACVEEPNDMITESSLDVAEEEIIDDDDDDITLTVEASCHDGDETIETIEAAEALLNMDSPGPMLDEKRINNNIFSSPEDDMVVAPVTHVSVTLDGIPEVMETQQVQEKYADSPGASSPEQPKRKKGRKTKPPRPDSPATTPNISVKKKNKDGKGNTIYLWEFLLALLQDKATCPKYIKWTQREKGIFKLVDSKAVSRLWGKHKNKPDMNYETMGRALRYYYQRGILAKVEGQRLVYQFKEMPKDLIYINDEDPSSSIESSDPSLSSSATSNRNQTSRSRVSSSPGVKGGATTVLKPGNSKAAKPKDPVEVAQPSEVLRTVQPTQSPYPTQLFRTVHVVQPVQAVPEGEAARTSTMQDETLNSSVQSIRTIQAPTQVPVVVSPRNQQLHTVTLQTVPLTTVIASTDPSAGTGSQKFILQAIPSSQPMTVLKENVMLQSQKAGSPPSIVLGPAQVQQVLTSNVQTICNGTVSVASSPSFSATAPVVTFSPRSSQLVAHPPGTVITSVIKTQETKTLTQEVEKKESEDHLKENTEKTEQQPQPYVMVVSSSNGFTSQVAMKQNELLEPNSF

Sequence: TCAAGC
- binding signal (ERG): 1.01 fold enrichment (6-mer frequency, TF over GST control)
- binding signal (ELF1): 1 fold enrichment (6-mer frequency, TF over GST control)
- binding signal (EHF): 1.01 fold enrichment (6-mer frequency, TF over GST control)
- binding signal (ETV5): 1.02 fold enrichment (6-mer frequency, TF over GST control)
- binding signal (ELK4): 1.01 fold enrichment (6-mer frequency, TF over GST control)
- binding signal (ETV2): 1.09 fold enrichment (6-mer frequency, TF over GST control)
- binding signal (ELF3): 1.04 fold enrichment (6-mer frequency, TF over GST control)
- binding signal (ERF): 1.06 fold enrichment (6-mer frequency, TF over GST control)
- binding signal (ETV3L): 1.08 fold enrichment (6-mer frequency, TF over GST control)
- binding signal (ETS2): 1 fold enrichment (6-mer frequency, TF over GST control)
- binding signal (ETV7): 1.04 fold enrichment (6-mer frequency, TF over GST control)
- binding signal (ETV3): 1.08 fold enrichment (6-mer frequency, TF over GST control)
- binding signal (ETV6): 1.03 fold enrichment (6-mer frequency, TF over GST control)
